The term IC50 denotes the concentration at which inhibition is half-maximal.

Some of the results follow. The source made the active and inactive calls. No rule for the calls is given here.

Data on one molecule can be found in PubChem BioAssay AID720651 (The Scripps Research Institute Molecular Screening Center, 2013).

This assay can be described thus: molecules binding r(CAG) RNA repeats, late stage dose response, late-stage follow-up, biochemical, fluorescence, dose response, powder samples (AID 720651). The settings on record: r(CAG) RNA TO-PRO-1 dye displacement.

Consider `Cc1noc(NS(=O)(=O)c2ccc(NC(=O)c3oc4ccc(F)cc4c3C)cc2)c1C`, for which the IC50 was 1260 nM (active).
